Test systems include SR leukemia; RPMI-8226 leukemia; OVCAR-5 ovarian; OVCAR-4 ovarian; SK-OV-3 ovarian; IGROV1 ovarian; OVCAR-3 ovarian; HS 578T breast; NCI/ADR-RES ovarian; T-47D breast; BT-549 breast; MDA-MB-435 melanoma; SW-620 colon; MCF7 breast; HCT-116 colon; HCC-2998 colon; KM12 colon.
Assay in all cases: NCI-60 one-dose screen, 48 h (100 = growth as untreated, 0 = no growth, -100 = all killed)
Conditions in all cases: 10 µM unless noted

This is part of a sample that, as a whole, favours compounds with a hit. Of some 83,000 tested, about 20% had one in any assay.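 Note: values are percent growth. 100 is the growth of untreated cells, values between 100 and 0 indicate rising inhibition; between -100 and 0 indicates cell death.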 Values without a mark were called inactive. Calls of active or inactive are those of the source. How the source made its calls: active means growth percent below 10; inactive means the rest.

With `Cc1ccc(C(=O)NN2C(=O)CSC2c2ccc(Cl)cc2)cn1` (stereo unspecified), the growth is 80.8% in the assay with SR leukemia; 113% with RPMI-8226 leukemia; 92.3% with OVCAR-5 ovarian; 101% with OVCAR-4 ovarian; 97.1% in the assay with SK-OV-3 ovarian; 54.8% in the assay on IGROV1 ovarian. Further, the growth is 111% in the assay with OVCAR-3 ovarian; 130% in the assay on HS 578T breast; 93.2% with NCI/ADR-RES ovarian; 84% in the assay with T-47D breast; 192% in the assay with BT-549 breast; 91.1% in the assay on MDA-MB-435 melanoma. The growth in the assay on SW-620 colon was 97%; in the assay with MCF7 breast, 105%; in the assay with HCT-116 colon it was 96%; in the assay on HCC-2998 colon, 96.5%; with KM12 colon, 97.9%.

For `CC1(C)C2CC1C1(/C=N\Nc3ccccc3)C(C2)C(C#N)(C#N)C1(C#N)C#N` (stereo unspecified), the growth with SR leukemia was 92.4%; in the assay with RPMI-8226 leukemia, 90.1%; with OVCAR-5 ovarian, 103%; in the assay on OVCAR-4 ovarian, 82.5%; with SK-OV-3 ovarian, 97.4%; in the assay with IGROV1 ovarian, 64.8%. For the same compound, the growth with OVCAR-3 ovarian is 84.7%; in the assay with HS 578T breast it was 93.9%; in the assay with NCI/ADR-RES ovarian, 87.8%; with T-47D breast, 72.6%; in the assay with BT-549 breast it was 107%; in the assay on MDA-MB-435 melanoma it was 104%. For the same compound, the growth in the assay on SW-620 colon is 101%; in the assay on MCF7 breast, 94.8%; with HCT-116 colon it was 83.9%; in the assay on HCC-2998 colon, 94.6%; with KM12 colon, 81.3%.

`Cc1ccc(C(=O)NN2C(=O)CSC2c2cccc([N+](=O)[O-])c2)cn1` (stereo unspecified): the growth is 109% with SR leukemia; 82.7% with RPMI-8226 leukemia; 94.7% in the assay on OVCAR-5 ovarian; 95% in the assay with OVCAR-4 ovarian; 114% in the assay with SK-OV-3 ovarian; 73.3% in the assay with IGROV1 ovarian. In addition, the growth with OVCAR-3 ovarian was 92.9%; with HS 578T breast, 124%; with NCI/ADR-RES ovarian it was 95.2%; in the assay with T-47D breast it was 96.1%; in the assay on BT-549 breast, 104%; in the assay on MDA-MB-435 melanoma, 97%. Moreover, the growth with SW-620 colon was 98.3%; in the assay on MCF7 breast, 112%; in the assay with HCT-116 colon it was 99.6%; with HCC-2998 colon, 84%; in the assay with KM12 colon, 106%.

Take `CC(C)c1cc(C(C)C)c(S(=O)(=O)Oc2ccc(NC(=O)c3ccc(Cl)cc3)cc2)c(C(C)C)c1`: the growth with SR leukemia was 25.9%; with RPMI-8226 leukemia, 16.4%; in the assay with OVCAR-5 ovarian, 86.4%; in the assay with OVCAR-4 ovarian, 39.6%; in the assay with SK-OV-3 ovarian, 78.2%; in the assay with IGROV1 ovarian, 47.1%. Besides, the growth with OVCAR-3 ovarian is 31.6%; in the assay on HS 578T breast, 39.5%; with NCI/ADR-RES ovarian, 35.6%; in the assay on T-47D breast, 7.98% (active); in the assay with BT-549 breast, 20.4%; with MDA-MB-435 melanoma, 41.4%. The growth in the assay on SW-620 colon is 21.7%; in the assay on MCF7 breast it was 16.3%; in the assay on HCT-116 colon, 8.78% (active); in the assay with HCC-2998 colon, 26.3%; in the assay on KM12 colon it was 18.4%.

For the compound `O=C1NC(=O)C(c2ccccc2)(c2ccccc2)N1Cc1cn(-c2c3ccccc3nc3ccccc23)nn1`, the growth is 31.4% in the assay on SR leukemia; 72.4% with RPMI-8226 leukemia; 103% in the assay on OVCAR-5 ovarian; 81.1% in the assay with OVCAR-4 ovarian; 83.5% in the assay with SK-OV-3 ovarian; 83.3% in the assay with IGROV1 ovarian. Besides, the growth in the assay with OVCAR-3 ovarian was 87%; in the assay on HS 578T breast, 83%; in the assay on NCI/ADR-RES ovarian, 87%; with T-47D breast it was 63.6%; with BT-549 breast, 81.5%; in the assay on MDA-MB-435 melanoma, 94.4%. Besides, the growth in the assay on SW-620 colon is 85.6%; in the assay with MCF7 breast it was 73.9%; in the assay on HCT-116 colon, 68.1%; in the assay on HCC-2998 colon, 104%; with KM12 colon, 91.2%.

Turning to `c1ccc2cc(C[n+]3ccn(CCCCCCn4cc[n+](Cc5ccc6ccccc6c5)c4)c3)ccc2c1`, the growth with SR leukemia was 69%; in the assay on RPMI-8226 leukemia, 65.5%; in the assay on OVCAR-5 ovarian, 60.4%; in the assay with OVCAR-4 ovarian, 40.8%; with SK-OV-3 ovarian, 55.6%; with IGROV1 ovarian it was 58.1%. Besides, the growth was 62.4% with OVCAR-3 ovarian; 68.5% in the assay with HS 578T breast; 100% in the assay on NCI/ADR-RES ovarian; 38.5% in the assay with T-47D breast; 9.69% (active) with BT-549 breast; 59.2% in the assay with MDA-MB-435 melanoma. Besides, the growth in the assay on SW-620 colon was 95.5%; in the assay with MCF7 breast, 49.8%; with HCT-116 colon, 45.2%; in the assay with HCC-2998 colon it was 59.4%; in the assay on KM12 colon, 41.2%.

With `COc1cccc(Oc2ccccc2NC(=O)CNC(=O)c2cccc3ccccc23)c1`, the growth with SR leukemia is 5.26% [5 µM] (active); with RPMI-8226 leukemia it was 21.8% [5 µM]; in the assay with OVCAR-5 ovarian, 41.8% [5 µM]; in the assay on OVCAR-4 ovarian, 42.2% [5 µM]; in the assay with SK-OV-3 ovarian, 42.2% [5 µM]; in the assay on IGROV1 ovarian, 27.6% [5 µM]. Moreover, the growth is -23.7% [5 µM] (active) with OVCAR-3 ovarian; 24.7% [5 µM] in the assay on HS 578T breast; 15.3% [5 µM] in the assay with NCI/ADR-RES ovarian; 62.3% [5 µM] in the assay on T-47D breast; 50.7% [5 µM] in the assay on BT-549 breast; -20.5% [5 µM] (active) with MDA-MB-435 melanoma. The growth in the assay on SW-620 colon was 22.4% [5 µM]; with MCF7 breast it was 20.5% [5 µM]; in the assay with HCT-116 colon it was 3.51% [5 µM] (active); in the assay on HCC-2998 colon, 25.5% [5 µM]; in the assay on KM12 colon, 13.5% [5 µM].

Take `COc1ccc(C2CC(c3ccc(Nc4nc(Nc5ccc(F)cc5)nc(Nc5ccc(Cl)cc5)n4)cc3)=NN2C(C)=O)cc1` (stereo unspecified): the growth with SR leukemia was 107%; in the assay on RPMI-8226 leukemia it was 90.8%; with OVCAR-5 ovarian it was 104%; in the assay on OVCAR-4 ovarian, 99.3%; in the assay with SK-OV-3 ovarian, 107%; with IGROV1 ovarian, 40.4%. In addition, the growth with OVCAR-3 ovarian was 128%; in the assay on HS 578T breast, 108%; in the assay on NCI/ADR-RES ovarian, 85%; with T-47D breast, 72.5%; in the assay on BT-549 breast, 143%; in the assay on MDA-MB-435 melanoma it was 97.1%. Moreover, the growth was 109% with SW-620 colon; 105% in the assay with MCF7 breast; 94.6% with HCT-116 colon; 99.7% with HCC-2998 colon; 135% with KM12 colon.

The values are drawn from PubChem BioAssay (NCI).
